NR5A2 inv ag: NR5A2 inverse agonism in reporter assay; AID 602396; inhibition, % at 3.6 µM; O00482; 360,000 compounds, 0.13% hits; HEK293T StAR-luciferase reporter, LRH-1 transfected, 24 h;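 active = inhibition above the mean inhibition of all tested compounds plus 3 SD, cut at about 73% in these data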;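 also: 0% = DMSO wells and 100% = reporter-only cells lacking LRH-1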
COUP-TFII inh: blocks human COUP-TFII nuclear receptor; P24468; HEK293T NGFI-A luciferase reporter, luminescence; inhibition, % at 8.6 µM; 370,000 compounds, 0.7% hits;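 active = inhibition above a per-plate cutoff, mean inhibition of test wells between control levels plus 3 SD, cut at about 38% in these data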;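 also: cells cotransfected with COUP-TFII expression vector driving the NGFI-A reporter; 0% = median of COUP-TF2 test wells and 100% = reporter-only cells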
SRC3 inh: human NCOA3 inhibition. 360,000 compounds, 0.17% hits. inhibition, % at 3.6 µM. HEK293 GAL4-SRC3 luciferase reporter, luminescence;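 active = inhibition above a per-campaign cutoff, the mean of all compounds plus 3 SD, cut at about 60% in these data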;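 also: 0% = DMSO-treated cells and 100% = gossypol-treated cells at 36 µM; higher means less SRC3-driven luciferase light from the GAL4 reporter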
Gli-Sufu antag: blocks Gli-Sufu signaling in a luciferase reporter. Sufu-KO-LIGHT fibroblasts, Gli luciferase reporter luminescence. inhibition, % at 5 µM. 340,000 compounds, 0.74% hits. AID 588413;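 active = inhibition above about 55%, limit read from the data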;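 also: 0% = DMSO-treated cells and 100% = wells with medium but no cells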
NCOA2 inhibitor: human SRC2 (NCOA2) inhibition. Q15596. HEK293 GAL4-SRC2 luciferase reporter, luminescence. inhibition, % at 9 µM. 370,000 compounds, 0.17% hits;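 active = inhibition above the mean inhibition of all tested compounds plus 3 SD, set per campaign, cut at about 52% in these data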;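 also: 0% = DMSO treated cells and 100% = cells given Gossypol at 36 µM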
NCOA1 inh: human NCOA1 inhibition; HEK293 GAL4-SRC1 luciferase reporter, luminescence; inhibition, % at 3.6 µM; 360,000 compounds, 0.12% hits; AID 588354;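 active = inhibition above the campaign mean plus 3 SD, with each screening campaign given its own cutoff, cut at about 60% in these data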;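 also: 0% = DMSO treated cells and 100% = gossypol at 36 µM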
Gal4-VP16 ctr: VP16 inhibition counter-screen for COUP-TFII. shares compounds with COUP-TFII inh. HEK293 Gal4-VP16 luciferase reporter, luminescence. inhibition, % at 8.5 µM. 2,500 compounds, 25% hits; in the data active = inhibition above about 13%
COUP-TFII conf: confirmation of human COUP-TFII (NR2F2) inhibitors; AID 687008; shares compounds with COUP-TFII inh; HEK293 NGFI-A luciferase reporter, luminescence; inhibition, % at 8.5 µM; 2,500 compounds, 45% hits;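 active = mean inhibition over three repeats above a set limit taken from the earlier primary screen, cut at about 38% in these data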;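 also: 100% = cells given the luciferase reporter alone without the COUP-TF2 vector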
Starred values were filed as active, the others as inactive; · = not tested or not shown. Only some compounds are listed: those with a hit (about 1.3% of all), similar ones and a draw of the others.

SMILES | NR5A2 inv ag | COUP-TFII inh | SRC3 inh | Gli-Sufu antag | NCOA2 inhibitor | NCOA1 inh | Gal4-VP16 ctr | COUP-TFII conf
CCn1c2ccccc2c2cc(NC(=O)COC(=O)c3ccc(F)cc3F)ccc21 | · | 5 | · | · | 2 | · | · | ·
COCCN(C(=O)CCC(=O)Nc1nccs1)C(C(=O)NC(C)(C)C)c1ccc(F)cc1 (centres undefined) | -2 | 5 | 1 | 0 | -10 | 15 | · | ·
CC1CCC2(CC1)CCC2NCc1ccc(Cl)cc1 (centres undefined) | · | -9 | · | · | · | · | · | ·
Cc1cc(C2=NNC(=NC3CC3)SC2)c(C)n1-c1ccccc1 | 77* | 52* | 86* | 91* | 80* | 84* | 71* | 106*
COc1cccc2c(=O)cc(C)n(CC(=O)Nc3cccc(C)c3)c12 | 0 | 47* | 10 | 49 | -8 | 3 | -8 | 16
COC(=O)[C@]12C[C@H](CC(=O)N3CCN(C(=O)c4ccco4)CC3)C(=O)N(Cc3ccco3)C1=C[C@H](COCc1ccccc1)O[C@@H]2C | · | -16 | · | · | -8 | · | · | ·
Cn1nnnc1SCc1nc2scc(-c3ccc(Cl)cc3)c2c(=O)[nH]1 | 18 | 46* | 10 | 2 | -4 | 14 | -9 | 15
Cc1ccc(S(=O)(=O)N2CCCC2C(=O)N2CCN(c3ccccc3)CC2)cc1C (centres undefined) | · | 9 | · | · | -12 | · | · | ·
O=C1CN(C(=O)NCCC(=O)NC2CCCCC2)c2ccccc2N1 | 1 | 2 | 3 | -16 | -22 | -2 | · | ·
O=C(CCc1ccccc1-c1ccccc1CCNC(=O)c1ccc(F)c(F)c1)NCc1ccccc1 | · | 3 | · | · | 0 | · | · | ·
CCOC(=O)c1cnc(-n2nc(C)cc2C)nc1NC1CCCC1 | 44 | 44* | 23 | 18 | 22 | 3 | 7 | 56*
CCN(CC)CCNC(=O)c1ccc2c(c1NCCO)C(=O)c1ccccc1C2=O | 39 | 64* | 63* | 42 | 35 | 44 | -4 | -5
COCc1cc(N2CCN(C(=O)OC(C)(C)C)C[C@@H]2C)ccc1N1CCN(Cc2ccccc2)[C@@H](C)C1 | · | 37* | · | · | -3 | · | 5 | 16
CCc1nc2ccccc2c(C(=O)OCC(=O)Nc2cccc(S(=O)(=O)N3CCOCC3)c2)c1C | 10 | 65* | 39 | 23 | 4 | 7 | 11 | 30
O=C(Cn1c(-c2cncs2)nc2ccccc21)N1CCOCC1 | · | 20 | · | · | 3 | · | · | ·
O=C(CN1C(=O)C(c2ccc(F)cc2)=NC12CCCC2)Nc1ccc(F)cc1 | 41 | 39* | 24 | 41 | 21 | 16 | -5 | 28
Cn1c(SCc2ccc(C(C)(C)C)cc2)nnc1-c1ccco1 | · | -17 | · | · | 0 | · | · | ·
c1nc(NCc2ccc3c(c2)OCO3)c2cc(-c3ccoc3)ccc2n1 | 17 | 39* | 60 | -30 | 27 | 51 | -19 | 10
COc1ccc(/C=C/c2nc3ccccc3c(=O)o2)cc1 | 51 | 79* | 61 | 71* | 77* | 61 | -24 | 1
CC(CCN1CCC(C(O)(c2ccccc2)c2ccccc2)CC1)Oc1cccc(Br)c1 (centres undefined) | · | 18 | · | · | 2 | · | · | ·
CC1=CC(=O)C(C(C)C)=C/C1=N/OS(=O)(=O)c1ccccc1 | 9 | 58* | -16 | -6 | 14 | -35 | 10 | 13
CCOC(=O)c1c(C)[nH]c(C(=O)OCC(=O)Nc2cc(Cl)ccc2OC)c1C | 19 | 21 | -8 | 5 | 5 | -7 | · | ·
C#CCN1C(=O)[C@]2(OCCC=C[C@H]2C)c2cc(OC)ccc21 | · | 3 | · | · | -1 | · | · | ·
CCOC(=O)[C@@]12CCCC3=C1N(CCC3)C(=O)[C@H]2CC(=O)NCCc1ccccc1OC | · | 14 | · | · | -5 | · | · | ·
c1ccc(COCCc2cn(Cc3ccccc3)c3ccccc23)cc1 | · | 3 | · | · | -6 | · | · | ·
SMILES | NR5A2 inv ag | COUP-TFII inh | SRC3 inh | Gli-Sufu antag | NCOA2 inhibitor | NCOA1 inh | Gal4-VP16 ctr | COUP-TFII conf
O=C(Nc1ccc(C(=O)O)cc1)Nc1ccc([N+](=O)[O-])cc1 | -18 | 0 | -61 | 13 | 6 | -1 | · | ·
N/C(=N\OC(=O)c1ccccc1)c1ccccn1 | -88 | -9 | -67 | -82 | -17 | -99 | · | ·
Cc1ccnc(OC(C(=O)O)C(OCc2ccccc2)(c2ccccc2)c2ccc(C(F)(F)F)cc2)n1 (centres undefined) | 19 | 47* | 35 | 10 | -30 | 8 | 6 | 14
O=C(Nc1nc2cc3c(cc2s1)OCO3)C1=COCCO1 | -65 | 54* | 19 | -38 | 44 | 9 | -27 | 7
CCCCCCCn1c2c(c(=N)c3ccccc31)CCC2 | 79* | 74* | 64* | 89* | 9 | 40 | 25* | 75*
C=C(C(=O)c1ccccc1)C(NC(C)(C)C)c1ccccc1 (centres undefined) | 73* | 80* | 57 | 35 | 60* | 56 | 67* | 92*
COc1ccc(N(C(=O)c2ccco2)C(C(=O)NC2CCCCC2)c2cccs2)cc1OC (centres undefined) | 9 | -3 | 12 | -101 | 0 | -10 | · | ·
COc1ccc(C(=O)NNC(=O)c2ccccn2)cc1 | -101 | 46* | -8 | -54 | 36 | -42 | -112 | -64
CCN(CC)C(=O)CC[C@@H]1CC[C@]2(CCCN(C(=O)c3ccno3)C2)O1 | · | -8 | · | · | -37 | · | · | ·
O=C(COCc1ccccc1)N1CC[C@H]2[C@H](CCCN2Cc2ccc(F)cc2)C1 | · | -13 | · | · | 18 | · | · | ·
NC(Cc1ccc(O)cc1)C(=O)NN=Cc1ccccc1O (centres undefined) | · | 2 | · | · | -44 | · | · | ·
CCN(CC)S(=O)(=O)c1cc(NC(=O)Cc2ccc(S(=O)(=O)N3CCOCC3)s2)ccc1Cl | 25 | 64* | 22 | 10 | 32 | 14 | 3 | 30
CN(c1ccc(OCC(=O)OCC(=O)Nc2ccc(F)cc2)cc1)S(=O)(=O)c1ccc(Cl)cc1 | -2 | 2 | 11 | 0 | -19 | 1 | · | ·
O=C(CCc1ccc(S(=O)(=O)N2CCOCC2)cc1)Nc1nc(COc2ccccc2)cs1 | 14 | 39* | 11 | 18 | 12 | 5 | -2 | 18
CC1CCN(S(=O)(=O)c2cc(C(=O)N3CCN(c4ccccc4)CC3)ccc2Br)CC1 | 2 | 47* | 0 | · | 4 | 9 | 9 | 45*
CCN(CC)C(=O)CC[C@@H]1CC[C@]2(CCCN(Cc3ccccc3)C2)O1 | · | -22 | · | · | 13 | · | · | ·
CCOc1ccc(-c2noc(CCC(=O)O)n2)cc1 | 47 | 82* | 43 | 28 | 73* | 29 | 66* | 57*
CCCCCCCCN1C(=O)[C@@H](CC(=O)N2CCCCC2)C[C@@]2(C(=O)OC)C1=C[C@H](COCc1ccccc1)O[C@@H]2C | · | 8 | · | · | -2 | · | · | ·
O=[N+]([O-])c1ccc(CN2CCN(c3ccc([N+](=O)[O-])cc3)CC2)cc1 | 21 | 40* | 11 | 20 | 13 | 5 | 4 | 20
